The values below come from ChEMBL document CHEMBL4513216, “Probing the Open Global Health Chemical Diversity Library for Multistage-Active Starting Points for Next-Generation Antimalarials” (ACS Infect Dis, 2020).

The campaign covered roughly 65,000 compounds. About 2,100 (3.2%) showed an effect of 50% or more. The median lay at about -52%. This excerpt belongs to a sample that is enriched for strong results.

This experiment deals with Plasmodium falciparum. Description: Screen against P. falciparum Asexual Blood Stage (ABS), at 5uM. Type of experiment: functional, Dd2. The following applies: tested at 5 uM.
Turning to `CN1CCC2(CC1)CNC(=O)c1ccccc1O2`, the INHIBITION is given as -102%. As to `Cc1nc(COC[C@@H]2CC[C@H]3NCC[C@H]3O2)cs1`, the INHIBITION was -46.5%. Turning to `COc1ccccc1C(C)(C)NCc1ccc(C)o1`, the INHIBITION is on record as 77.9%.

`CC(C)c1cc(C(=O)N2CCCC3(CCNC3)C2)no1` (configuration not stated): the INHIBITION was -75.8%.

For `CC(C)N1CCC2(CC1)CC(NCc1ccccn1)c1ccccc1O2` (configuration not stated), the INHIBITION was 70.7%. In the case of `CCOCCCNC(=O)c1cn(C(C)(C)C)c2ncccc12`, the INHIBITION is given as -151%. With `C[C@@H]1CN(C2CCN(c3ccccc3F)CC2)CC[C@]1(C)O`, the INHIBITION is 87.7%. For the molecule `CC(C)CCC(=O)N1CCC2(CC1)OCCO2`, the INHIBITION came to -8.85%. In the case of `Cc1ccc2c(c1)CN(C(=O)c1cccs1)C(CN(C)C)CO2` (configuration not stated), the INHIBITION was 77.3%.

As for `O=C(Cc1cccs1)N1C[C@@H]2OCCN(CC3CCCO3)[C@@H]2C1` (some centres not stated), the INHIBITION is listed as -87.1%.

On to `CN1CC=C(c2noc(CCC(=O)N3CCc4ccccc4C3)n2)CC1`, for which the INHIBITION was found to be -27.1%. Turning to `COc1ccc(C(C)NCc2cscn2)cc1Cn1cccn1` (configuration not stated), the INHIBITION is 71.6%. For `Fc1cccc(N2CCCC3(C2)CN(c2ncccn2)CCO3)c1` (configuration not stated), the INHIBITION turned out to be 70.6%. Next, `COC[C@]12COC[C@H]1CN(Cc1ccc3ccccc3n1)C2`: -29.2%.

Regarding `CNC(=O)[C@@]12CCCN(c3ncccn3)[C@@H]1CN(C)C2`, the INHIBITION is -69.8%.

`CC(C)(C)c1cn(C[C@H]2CC3CCN2C[C@@H]3C(=O)NC2CC2)nn1` (some centres not stated): the INHIBITION was -148%. The value for `Cc1cc(CN2C[C@H]3CCC[C@@]3(COCc3csc(C)n3)C2)no1` was 14.2%; that for `CNC(=O)[C@@H]1CN(Cc2ccccc2)C[C@H]1C(=O)c1ccc(F)cc1` was -109%.

Turning to `O=C(Nc1ccccc1)[C@H]1CN2CC[C@H]1C[C@@H]2Cn1cc(CCO)nn1`, the INHIBITION is given as -52.4%. Take `Cc1cnc(N2C[C@H]3CCN(CC4CC4)C[C@@H]3C2)nc1`: the INHIBITION is given as 40.6%.

Regarding `COc1cccc(CN(C)Cc2[nH]c3ccccc3c2C)c1O`, the INHIBITION came out at 88.7%.

With `Cn1cc(CN2CCN(CC3(c4ccccc4)CC3)CC2)cn1`, the INHIBITION was 78.9%. Regarding `CCCn1cc(C(=O)NCCS(N)(=O)=O)c2ccccc21`, the INHIBITION came to -25.6%. For `Cc1cc(CN2CC[C@H]3C[C@@H](C)O[C@@H]3C2)no1`, the INHIBITION is -71.2%. For `COc1ccc(F)cc1CN1CCC(O)(CN2CCCCC2)C1` (configuration not stated), the INHIBITION is recorded as 70.9%. In the case of `CCN1c2ccc(-c3cncn3CCCn3ccnc3C)cc2CC1C` (configuration not stated), the INHIBITION stood at 86.6%.

For the molecule `Cc1noc(C)c1CN1C[C@H]2CNC[C@H]2C1`, the INHIBITION amounted to 9.33%. `CCc1c(C)[nH]c(C2(N)CCCC2)nc1=O`: the INHIBITION was determined as -43.5%. Take `CN1C[C@@H]2COC[C@]2(C(=O)NCc2cccs2)C1`: the INHIBITION is listed as -12.4%. As to `Cc1cccc(CN2CC[C@@H]3[C@@H]2CCN3C(=O)c2ccoc2C)n1`, the INHIBITION is listed as -77.9%. Take `CN(C[C@@H]1CCC[C@@H]2CN(Cc3cccnc3)C[C@@H]21)C1CC1`: the INHIBITION came out at 56.5%.

Take `CN(C)CCN1CC2(CCCN(c3ncc(Cl)cc3F)C2)CCC1=O` (configuration not stated): the INHIBITION stood at 82.8%. `Cc1cc(CN2CC[C@H]3C[C@H](c4nccs4)O[C@@H]3C2)no1`: the INHIBITION is on record as -108%. For `COc1ccnc(CN2CCCC(CCc3ccc(F)cc3)C2)c1OC` (configuration not stated), the INHIBITION was determined as 88.9%. The value for `O=C(N[C@H]1COC[C@@H]1N1CCCC1)c1c[nH]nc1C1CCCCC1` was -18.2%; that for `Clc1ccccc1-c1cc(CNc2ncnc3c2CCNCC3)no1` was 80.3%; that for `Cc1csc(CN2CC[C@H]3C[C@H](C)O[C@@H]3C2)n1` was -59.9%. In the case of `CS(=O)(=O)N1CCC2(CCCN(Cc3ccccn3)C2)CC1`, the INHIBITION is recorded as -200%.

Consider `CCN1c2ccc(-c3cncn3CC(=O)NC(C)(C)C)cc2CC1C` (configuration not stated), for which the INHIBITION is given as 73.2%. As for `COc1cccc(CNC(C)c2ccc(-n3ccnc3)cc2)c1O` (configuration not stated), the INHIBITION was found to be 79.5%.

For the molecule `CN1CCN(S(=O)(=O)C2CC2)Cc2cccnc21`, the INHIBITION is on record as -77.8%. Turning to `CCC[C@H]1CN(S(=O)(=O)c2c(C)noc2C)C[C@@H]1N`, the INHIBITION is reported as 82.5%. For `O=C1OCCC1N1CCN(C(=O)Cc2c[nH]c3ccccc23)CC1` (configuration not stated), the INHIBITION is -131%. For `OCC1CCCCN1c1ccc(-c2nc(-c3ccccc3F)no2)cn1` (configuration not stated), the INHIBITION was determined as 75.5%. Consider `NC(Cc1nc(-c2ccccc2)no1)c1ccccc1` (configuration not stated), for which the INHIBITION was -253%. With `N#CC1(c2ccccc2)CCN(C(=O)C2CCCN(C(N)=O)C2)CC1` (configuration not stated), the INHIBITION was -142%.

Take `CN(Cc1ccccn1)C1CCC[C@@H]2CN(CC3CC3)C[C@H]12` (some centres not stated): the INHIBITION was 69.5%. For `CC(C)CC(=O)N1CCC2(CC1)OCCO2`, the INHIBITION was -80.4%. As for `O=S(=O)(c1ccccc1)N1C[C@@H]2CCN[C@@H]2C1`, the INHIBITION is given as 24.4%. Consider `CC(C)N1[C@H](Cn2cncn2)C[C@@H]2CN(c3ncccn3)CC[C@@H]21`, for which the INHIBITION is given as -58.2%. The value for `Cc1ccc(CC(=O)N2CCN(C3CCOC3=O)CC2)cc1` (configuration not stated) was -27.2%.

On to `Cc1cn2c(n1)C(CNCc1ccc(C)s1)CCC2` (configuration not stated), for which the INHIBITION turned out to be 91.1%.

As to `CC(C)S(=O)(=O)N1C[C@@H](c2ccccc2)[C@H]2[C@H]1CCCCCN2C`, the INHIBITION came to 20.4%. Consider `Cc1ccc(C(C)NCCc2nccn2Cc2ccccc2)o1` (configuration not stated), for which the INHIBITION was 80.7%. `Cc1c[nH]c(CN2CCC3(CCCN(Cc4ccc(F)c(F)c4)C3)C2)n1` (configuration not stated): the INHIBITION is recorded as 80.3%. In the case of `Cc1n[nH]c2c1C(c1ccc3c(c1)OCO3)SCC(=O)N2` (configuration not stated), the INHIBITION was found to be -22%. On to `CN1CCN(Cc2ccncc2)Cc2cccnc21`, for which the INHIBITION is -190%.

In the case of `Fc1cnccc1CN1CCC2(CCN2c2ncccn2)C1` (configuration not stated), the INHIBITION stood at -10.7%. For the molecule `CCC(CNC(=O)CNC(C)=O)Oc1cccc(F)c1` (configuration not stated), the INHIBITION was 85%. Consider `Cc1ncc(CN2CCC3(CCCN(CC4CCC4)C3)C2)cn1` (configuration not stated), for which the INHIBITION is recorded as -45.2%. In the case of `Cc1cnc(N2CCC[C@@H]3CN(CC(=O)N(C)C)C[C@@H]32)nc1`, the INHIBITION is given as -22.5%.

Take `O=C(c1ccc(-n2cccn2)nc1)N1CCC(c2ccc(O)cc2)CC1`: the INHIBITION is 75.1%. For `c1cncc(CO[C@H]2CO[C@@]3(CCN(Cc4ccoc4)C3)C2)c1`, the INHIBITION turned out to be 23.3%. `Cc1cccc(C)c1Nc1noc2c1CN(C(=O)c1c[nH]nc1C)CC2`: the INHIBITION was 93%. Turning to `COc1ccc(CN2CC[C@@H](O)[C@@H]2Cc2ccccc2)cc1`, the INHIBITION was determined as 80.7%. Turning to `Cc1c(C)n(CC(O)CN2CCN(CCO)CC2)c2c(Cl)cccc12` (configuration not stated), the INHIBITION is on record as 88.6%. The value for `CN(C)Cc1cc(C2CCCCN2S(=O)(=O)c2cccc(Cl)c2)nn1C` (configuration not stated) was 78.8%; that for `Fc1cccnc1N1CCOCC2(CCCNC2)C1` (configuration not stated) was 34.8%. The value for `Cc1cc(CN2CC[C@]3(C[C@@H](OCC(=O)N(C)C)CO3)C2)no1` was -93%; that for `Cc1noc(C)c1CN1C[C@@H]2COC[C@H](C(=O)N3CCCO3)[C@@H]2C1` was -23.5%. For the molecule `Cc1cc(C)nc(N2CCCC2c2cccnc2)n1` (configuration not stated), the INHIBITION is listed as 0.584%.

For `O=C(NCc1ccccn1)[C@H]1COC[C@H]2CN(C3CCCC3)C[C@H]21`, the INHIBITION was -109%.

With `Nc1nc(N)c2c(n1)OC1(COCCN(Cc3nccs3)C1)C2` (configuration not stated), the INHIBITION was -134%. For `Cc1ncc(CN(Cc2ccccn2)Cc2ccccc2Cl)n1C`, the INHIBITION is given as 91.6%. Next, `Cc1nn(-c2ccc(C(=O)O)cc2)c2c1C(c1cccs1)SCC(=O)N2` (configuration not stated): -57.4%; `O=C(C[C@@H]1COC[C@H]2CN(CC3CC3)C[C@@H]12)NCc1cccnc1`: -75.7%. As for `CCS(=O)(=O)c1nnc([C@@H](N)Cc2ccccc2)o1`, the INHIBITION is reported as -131%. With `COCCN(C)C(C)Cc1ccccc1OC` (configuration not stated), the INHIBITION worked out at 23.6%.

For the molecule `Cc1ncsc1CN1C[C@H](OCc2ccncc2)[C@H]2OCCC[C@H]21`, the INHIBITION turned out to be -47.7%. As for `CC(C)(C)n1ncc2c1NC(=O)CSC2c1ccsc1` (configuration not stated), the INHIBITION is -82.3%. Consider `Cc1ccc2c(c1)C(NC(C)C)CC21CCNCC1` (configuration not stated), for which the INHIBITION was -41.2%. Regarding `CCN1CCCC1CN(CCN(C)C)S(=O)(=O)c1ccccc1C#N` (configuration not stated), the INHIBITION is listed as 79.6%. The value for `OC[C@@H]1[C@@H](c2ccccc2)CN2CCN(c3ccccn3)C[C@H]12` was -63.3%; that for `CCC(C)(C)n1nnnc1C(c1cccs1)N1CCc2ccccc2C1` (configuration not stated) was 73.9%; that for `CCO[C@@H]1CC[C@H]2[C@H]1OCCN2Cc1ccoc1` was -43.3%. As to `OC[C@@H]1CN2CCN(c3ccccn3)C[C@@H]2[C@H]1c1ccccc1`, the INHIBITION is -7.96%. On to `CN(C)[C@@H]1CCN(c2ncccn2)[C@H]1Cc1ccccc1`, for which the INHIBITION is listed as 78.1%. In the case of `c1ccc(CO[C@@H]2CN(Cc3nccs3)[C@@H]3COC[C@@H]32)nc1`, the INHIBITION is given as -84.8%.

Turning to `Cc1cc(CN2CCC(CNS(=O)(=O)c3ccccc3F)CC2)c(C)o1`, the INHIBITION came out at 79.2%. Consider `CC(C)c1nc(N2CCN3CCCC3C2)c2cnn(C)c2n1` (configuration not stated), for which the INHIBITION is on record as 12.9%. Turning to `CN1CCc2c(C#N)c(NCCc3ccccc3)n3cnnc3c2C1`, the INHIBITION was 70.9%. On to `O=C(COc1ccc(F)cc1)N1CCCSCC1CN1CCOCC1` (configuration not stated), for which the INHIBITION was -80.2%. Next, `O=C1CC2(CCN(CC3CC3)C2)CN1c1cccnc1` (configuration not stated): -58.5%. On to `CC(=O)N(c1ccc(F)cc1)c1nc(CN2CCCC2C(C)C)cs1` (configuration not stated), for which the INHIBITION turned out to be 90.3%. Take `CO[C@@H]1CCN(Cc2cccs2)[C@@H]2CN(Cc3ccncc3)C[C@@H]21`: the INHIBITION is 53.8%. As to `CC(c1cccc(O)c1)N(C)S(=O)(=O)c1cccnc1` (configuration not stated), the INHIBITION is reported as 71.4%. For the molecule `CCN1CCN(c2ccc(F)cc2C(C)NCc2ccccn2)CC1` (configuration not stated), the INHIBITION is recorded as 85.6%. `Cc1nn(C)c2ncc(S(=O)(=O)N3CCN4CCCC4C3)cc12` (configuration not stated): the INHIBITION is given as -67.5%. With `c1cnnc(N2CCCC2CNCc2nc(-c3cccs3)no2)c1` (configuration not stated), the INHIBITION is listed as 72.2%. As for `Cc1noc(C)c1CN1C(=O)[C@@H]2CC[C@H]1CN(Cc1nccs1)C2`, the INHIBITION is -122%.

Regarding `Cc1ccc(C(=O)N2C[C@@H]3OCCN(C)[C@@H]3C2)cn1`, the INHIBITION was determined as -12.2%. For `NCC1(c2cccc(C(F)(F)F)c2)CCC1`, the INHIBITION is given as 26.1%.
